# Laboratory results as given in PubChem BioAssay.
# Results filed as inconclusive are left out. Calls of active or inactive are those of the source.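 How the source made its calls, unless noted: active means normalized viability below 100% at a tested concentration; inactive means the rest.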
# What was measured:
# [1] = growth inhibition of DIPG glioma cells, dose response, cell-based, SU-DIPG-XIII, MIPE4.0, CellTiter-Glo, qHTS (AID 1347061; cut-off not given, nearly all actives have AC50 up to about 37 µM;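 further: cells exposed to compound for 48 hours before readout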); conditions: SU-DIPG-XIII viability, CellTiter-Glo ATP luminescence
# [2] = growth inhibition of DIPG glioma cells, dose response, cell-based, JHH-DIPG-1, MIPE4.0, CellTiter-Glo, qHTS (AID 1347062; cut-off not given, nearly all actives have AC50 up to about 27 µM;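 on AC50: cells exposed to compound for two days before readout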); conditions: JHH-DIPG-1 viability, CellTiter-Glo ATP luminescence
# [3] = SU-DIPG-VI glioma cell viability, MIPE4.0 library, CellTiter-Glo luminescence, qHTS (AID 1347066; cut-off not given, nearly all actives have AC50 up to about 30 µM;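 further: cells exposed to compound for 48 hours before readout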); conditions: CellTiter-Glo ATP luminescence
# [4] = viability loss in pontine glioma line – cell-based, SU-DIPG-XXV, MIPE5.0, CellTiter-Glo, qHTS, dose response (AID 1347065; cut-off not given, nearly all actives have AC50 up to about 26 µM;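 further: cells exposed to compound for 48 hours before ATP readout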); conditions: CellTiter-Glo ATP luminescence
# [5] = SU-DIPG-XXV glioma cell viability, MIPE5.0 library, qHTS (AID 1347068; cut-off not given, nearly all actives have IC50 up to about 30 µM;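 on IC50: cells exposed to compound for 48 hours before viability readout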)
# [6] = JHH-DIPG-1 glioma cell viability, MIPE5.0 library, CellTiter-Glo luminescence, qHTS (AID 1347067; cut-off not given, nearly all actives have AC50 up to about 26 µM;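 further: cells exposed to compound for 48 hours before readout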); conditions: JHH-DIPG-1 glioma viability, CellTiter-Glo ATP luminescence
# [7] = sensitizers of A549 cells to miR-34 induction, primary screen, imaging, A549 dox-inducible miR-34, nuclei and caspase counts (AID 1347080;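 active means compounds whose cell count with miR-34 switched on is under 0.7 times the count with it off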); conditions: A549 miR-34 inducible, Hoechst nuclei count, 48 h
# [8] = modifiers of HSF1 nuclear foci, imaging, Selleck Cancer Library (AID 1347162; in the data active means plate-normalised HSF1 focus index below about 0.46); conditions: human cells, at 10 µM; SSMD: measured here: HSF1 foci SSMD mean; cell count: measured here: cell number; plate-normalised HSF1 focus index: stronger effect = lower value
# [9] = survival rescue of mitochondrial mutant cells in low glucose, primary screen, MELAS cybrids, Rieske KO mouse fibroblasts, CellTiter-Glo (AID 1508586;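 active means mean z-score across replicates of 1.96 or higher in either the MELAS or the Rieske mutant cell line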;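 further: z relative to plate mean and SD of compound and empty wells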)
# [10] = ovarian cancer cell viability with rucaparib, profiling panel, oncology-focused library, rucaparib conditional (AID 1508598); conditions: patient-derived ovarian cancer cells, CellTiter-Glo viability, 144 h, stronger effect = lower value
# [11] = growth inhibition of DIPG glioma cells, dose response, cell-based, SU-DIPG-XIII, MIPE5.0, CellTiter-Glo, qHTS (AID 1347064; cut-off not given, nearly all actives have AC50 up to about 23 µM;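 on AC50: cells exposed to compound for 48 hours before the viability read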); conditions: SU-DIPG-XIII viability, CellTiter-Glo ATP luminescence
# [12] = growth inhibition of DIPG glioma cells, dose response, cell-based, SU-DIPG-IV, MIPE4.0, CellTiter-Glo, qHTS (AID 1347063; cut-off not given, nearly all actives have AC50 up to about 30 µM;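 further: compound exposure lasted 48 hours before the viability readout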); conditions: SU-DIPG-IV viability, CellTiter-Glo ATP luminescence
# [13] = at 0.000305 µM, OCI-C5x cells, with rucaparib 10 µM, 100% = cells with rucaparib alone
# [14] = at 0.000305 µM, OCI-C5x cells, without rucaparib
# [15] = at 0.000305 µM, OCI-P5x cells, with rucaparib 20 µM, 100% = cells with rucaparib alone
# [16] = at 0.000305 µM, OCI-P5x cells, without rucaparib
# [17] = at 0.00122 µM, OCI-C5x cells, with rucaparib 10 µM, 100% = cells with rucaparib alone
# [18] = at 0.00122 µM, OCI-C5x cells, without rucaparib
# [19] = at 0.00122 µM, OCI-P5x cells, with rucaparib 20 µM, 100% = cells with rucaparib alone
# [20] = at 0.00122 µM, OCI-P5x cells, without rucaparib
# [21] = at 0.00488 µM, OCI-C5x cells, with rucaparib 10 µM, 100% = cells with rucaparib alone
# [22] = at 0.00488 µM, OCI-C5x cells, without rucaparib
# [23] = at 0.00488 µM, OCI-P5x cells, with rucaparib 20 µM, 100% = cells with rucaparib alone
# [24] = at 0.00488 µM, OCI-P5x cells, without rucaparib
# [25] = at 0.0195 µM, OCI-C5x cells, with rucaparib 10 µM, 100% = cells with rucaparib alone
# [26] = at 0.0195 µM, OCI-C5x cells, without rucaparib
# [27] = at 0.0195 µM, OCI-P5x cells, with rucaparib 20 µM, 100% = cells with rucaparib alone
# [28] = at 0.0195 µM, OCI-P5x cells, without rucaparib
# [29] = at 0.0781 µM, OCI-C5x cells, with rucaparib 10 µM, 100% = cells with rucaparib alone
# [30] = at 0.0781 µM, OCI-C5x cells, without rucaparib
# [31] = at 0.0781 µM, OCI-P5x cells, with rucaparib 20 µM, 100% = cells with rucaparib alone
# [32] = at 0.0781 µM, OCI-P5x cells, without rucaparib
# [33] = at 0.313 µM, OCI-C5x cells, with rucaparib 10 µM, 100% = cells with rucaparib alone
# [34] = at 0.313 µM, OCI-C5x cells, without rucaparib
structure (smiles),measurement,setting,value
CCCCc1ccc(NS(=O)(=O)c2ccc(C)c(C(=O)N3CCN(c4cccc(C)c4C)CC3)c2)cc1,outcome,[1],inactive
same,outcome,[2],inactive
same,AC50,[3],23.5 µM (active)
Clc1cc(Cl)cc(CNc2ncncc2-c2ccc3c(c2)OCO3)c1,outcome,[1],inactive
same,outcome,[2],inactive
same,outcome,[3],inactive
CCN1CCN(C(=O)N[C@H](C(=O)N[C@@H]2C(=O)N3C(C(=O)O)=C(CSc4nnnn4C)CS[C@@H]23)c2ccc(O)cc2)C(=O)C1=O,outcome,[1],inactive
same,outcome,[2],inactive
same,outcome,[3],inactive
O=C(N[C@@H](c1ccccc1)[C@@H]1CCCCN1)c1cccc(C(F)(F)F)c1Cl,outcome,[1],inactive
same,outcome,[2],inactive
same,AC50,[4],20.9 µM (active)
same,outcome,[3],inactive
same,outcome,[5],inactive
COc1cc(N2CCN(C)CC2)ccc1Nc1nc(N)c(C(=O)c2c(Cl)cccc2Cl)s1,outcome,[1],inactive
same,outcome,[2],inactive
same,outcome,[3],inactive
CCCn1c(=O)c2[nH]c(C34CC5CC3C[C@@H](C5)C4)nc2n(CCC)c1=O,outcome,[1],inactive
same,outcome,[2],inactive
same,outcome,[3],inactive
same,outcome,[5],inactive
NC(=O)c1noc([C@H](CCCC2CCCCC2)CC(=O)NO)n1,outcome,[1],inactive
same,AC50,[2],23.5 µM (active)
same,outcome,[3],inactive
same,outcome,[6],inactive
same,outcome,[5],inactive
Cn1cc(-c2ccc3nnc(C(F)(F)c4ccc5ncccc5c4)n3n2)cn1,outcome,[1],inactive
same,outcome,[2],inactive
same,outcome,[4],inactive
same,outcome,[6],inactive
same,outcome,[5],inactive
same,fold change,"[7]; stronger effect = lower value, cell number ratio, induced over uninduced",0.861 (inactive)
same,fold change,[7]; measured here: relative caspase fold change +Dox/-Dox,0.881
same,cell count,"[7]; measured here: total cells with miR-34 induction, stronger effect = lower value",6960
same,cell count,[7]; measured here: total cells without miR-34 induction,8080
same,SSMD,[8],2.73
same,cell count,[8],6920
same,plate-normalised HSF1 focus index,[8],1.14 (inactive)
same,z-score,"[9]; MELAS cybrid survival, CellTiter-Glo 48 h, stronger effect = higher value",-0.414 (inactive)
same,z-score,"[9]; Rieske KO mouse fibroblast survival, CellTiter-Glo 72 h",0.567
same,viability,[10]; [13],113% (inactive)
same,viability,[10]; [14],90.8% (active)
same,viability,[10]; [15],102% (inactive)
same,viability,[10]; [16],89.6% (active)
same,viability,[10]; [17],123% (inactive)
same,viability,[10]; [18],106% (inactive)
same,viability,[10]; [19],104% (inactive)
same,viability,[10]; [20],98.1% (active)
same,viability,[10]; [21],118% (inactive)
same,viability,[10]; [22],109% (inactive)
same,viability,[10]; [23],107% (inactive)
same,viability,[10]; [24],101% (inactive)
same,viability,[10]; [25],116% (inactive)
same,viability,[10]; [26],114% (inactive)
same,viability,[10]; [27],106% (inactive)
same,viability,[10]; [28],98.3% (active)
same,viability,[10]; [29],110% (inactive)
same,viability,[10]; [30],110% (inactive)
same,viability,[10]; [31],104% (inactive)
same,viability,[10]; [32],102% (inactive)
same,viability,[10]; [33],120% (inactive)
same,viability,[10]; [34],112% (inactive)
same,viability,"[10]; at 0.313 µM, OCI-P5x cells, with rucaparib 20 µM, 100% = cells with rucaparib alone",105% (inactive)
same,viability,"[10]; at 0.313 µM, OCI-P5x cells, without rucaparib",95.6% (active)
same,viability,"[10]; at 1.25 µM, OCI-C5x cells, with rucaparib 10 µM, 100% = cells with rucaparib alone",133% (inactive)
same,viability,"[10]; at 1.25 µM, OCI-C5x cells, without rucaparib",123% (inactive)
same,viability,"[10]; at 1.25 µM, OCI-P5x cells, with rucaparib 20 µM, 100% = cells with rucaparib alone",107% (inactive)
same,viability,"[10]; at 1.25 µM, OCI-P5x cells, without rucaparib",104% (inactive)
same,viability,"[10]; at 5 µM, OCI-C5x cells, with rucaparib 10 µM, 100% = cells with rucaparib alone",130% (inactive)
same,viability,"[10]; at 5 µM, OCI-C5x cells, without rucaparib",137% (inactive)
same,viability,"[10]; at 5 µM, OCI-P5x cells, with rucaparib 20 µM, 100% = cells with rucaparib alone",97% (active)
same,viability,"[10]; at 5 µM, OCI-P5x cells, without rucaparib",104% (inactive)
CCCCC(=O)O[C@]1(C(=O)CO)[C@H](C)C[C@H]2[C@@H]3CCC4=CC(=O)C=C[C@]4(C)[C@@]3(F)[C@@H](O)C[C@@]21C,outcome,[1],inactive
same,outcome,[2],inactive
same,outcome,[3],inactive
CC1(C)OC2CC3C4CC(F)C5=CC(=O)C=CC5(C)C4C(O)CC3(C)[C@]2(C(=O)CO)O1 (some centres undefined),outcome,[1],inactive
same,outcome,[2],inactive
same,outcome,[3],inactive
O=C(OCC#CCSc1nnc(-c2cccc3ccccc23)o1)c1cc2ccccc2s1,outcome,[1],inactive
same,outcome,[2],inactive
same,outcome,[3],inactive
CN(C)/[N+]([O-])=N/Oc1cc(ON[N+](=O)N2CCN(C(=O)c3cc(Cc4n[nH]c(=O)c5ccccc45)ccc3F)CC2)c([N+](=O)[O-])cc1[N+](=O)[O-],AC50,[1],20.9 µM (active)
same,AC50,[2],13.2 µM (active)
same,outcome,[3],inactive
CC(C)(Cc1ccc2ccccc2c1)NC[C@@H](O)COc1cccc(Cl)c1C#N,outcome,[1],inactive
same,outcome,[2],inactive
same,AC50,[11],8.33 µM (active)
same,AC50,[4],10.5 µM (active)
same,AC50,[6],10.5 µM (active)
same,IC50,[5],13.2 µM (active)
CCCCn1c(=O)n(Cc2ccccc2F)c(=O)c2[nH]c(Cc3ccc(NC(C)=O)cc3)nc21,outcome,[1],inactive
same,outcome,[2],inactive
same,outcome,[3],inactive
same,outcome,[6],inactive
same,outcome,[5],inactive
same,SSMD,[8],3.98
same,cell count,[8],6960
same,plate-normalised HSF1 focus index,[8],1.24 (inactive)
CC[C@]1(O)C[C@@H]2CN(CCc3c([nH]c4ccccc34)[C@@](C(=O)OC)(c3cc4c(cc3OC)N(C=O)[C@@H]3C45CCN4CC=C[C@](CC)([C@H]45)[C@@H](OC(C)=O)[C@]3(O)C(=O)OC)C2)C1 (some centres undefined),outcome,[1],inactive
same,outcome,[12],inactive
same,SSMD,[8],2.03
same,cell count,[8],6870
same,plate-normalised HSF1 focus index,[8],1.12 (inactive)
CN1CCN(c2cc(C(=O)Nc3ccc4c(c3)-c3c(c(C(N)=O)nn3-c3ccc(F)cc3)CC4)c(Cl)cn2)CC1,AC50,[1],9.35 µM (active)
same,AC50,[12],18.7 µM (active)
same,AC50,[11],14.8 µM (active)
same,AC50,[4],10.5 µM (active)
same,AC50,[3],23.5 µM (active)
same,AC50,[6],13.2 µM (active)
CCOC(=O)N1c2ccc(C(F)(F)F)cc2[C@@H](N(Cc2cc(C(F)(F)F)cc(C(F)(F)F)c2)C(=O)OC)C[C@H]1CC,outcome,[1],inactive
same,outcome,[11],inactive
same,outcome,[3],inactive
same,outcome,[6],inactive
same,outcome,[5],inactive
C[C@@H](NCc1cc2ccccc2[nH]1)c1cccc2ccccc12,outcome,[1],inactive
same,outcome,[12],inactive
same,AC50,[4],26.3 µM (active)
same,outcome,[3],inactive
same,AC50,[6],14.8 µM (active)
C[C@H](NC(=O)Cc1cc(F)cc(F)c1)C(=O)N[C@@H]1C(=O)N(C)c2ccccc2-c2ccccc21,AC50,[1],18.7 µM (active)
same,outcome,[4],inactive
same,outcome,[3],inactive
same,outcome,[6],inactive
same,outcome,[5],inactive
same,SSMD,[8],-0.743
same,cell count,[8],5760
same,plate-normalised HSF1 focus index,[8],0.981 (inactive)
same,viability,[10]; [13],117% (inactive)
same,viability,[10]; [14],120% (inactive)
same,viability,[10]; [15],94.9% (active)
same,viability,[10]; [16],97.1% (active)
same,viability,[10]; [17],121% (inactive)
same,viability,[10]; [18],124% (inactive)
same,viability,[10]; [19],93.1% (active)
same,viability,[10]; [20],102% (inactive)
same,viability,[10]; [21],118% (inactive)
same,viability,[10]; [22],127% (inactive)
same,viability,[10]; [23],90.9% (active)
same,viability,[10]; [24],102% (inactive)
same,viability,[10]; [25],122% (inactive)
same,viability,[10]; [26],129% (inactive)
same,viability,[10]; [27],101% (inactive)
same,viability,[10]; [28],97.6% (active)
same,viability,[10]; [29],122% (inactive)
same,viability,[10]; [30],132% (inactive)
same,viability,[10]; [31],96.3% (active)
same,viability,[10]; [32],104% (inactive)
same,viability,[10]; [33],131% (inactive)
same,viability,[10]; [34],145% (inactive)
